Test results taken from PubChem BioAssay.
Calls of active or inactive are those of the source.

How the values were obtained:
[1] = test system: Plasmodium falciparum Sir2 (PF13_0152, Sir2A); test: Plasmodium falciparum Sir2A binding compounds – biochemical, small-molecule microarray, 635 nm fluorescence, primary screen (AID 1098); conditions: fluorescence 635 nm, higher = more signal;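 also: score merges spot fluorescence intensity with its signal-to-noise ratio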
[2] = probe aDKK1 binding to arrayed compounds – biochemical, biotinylated probe, 635/667 nm fluorescence, primary screen (AID 1099); conditions: small-molecule microarray, higher = more signal;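 also: score merges 667nm spot fluorescence with signal to noise across triplicate slides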
[3] = probe aCHRDL2 binding to arrayed compounds – biochemical, biotinylated probe, 635/667 nm fluorescence, primary screen (AID 1100); conditions: small-molecule microarray, higher = more signal
[4] = change in splice reporter luminescence, either direction, cell-based, HEK293, spliceosome inhibition project, primary screen (AID 1101); conditions: HEK293 splicing luciferase reporter, 24 h, higher = more signal, called active from +8 up or from −8 down;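 also: HEK293 cells carrying a splicing-competent luciferase reporter gene; test concentration not given here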
[5] = target: Fibroblast growth factor 10 (Homo sapiens) (UniProt O15520); test: compounds binding fibroblast growth factor 10 – biochemical, small-molecule microarray, 635 nm fluorescence, primary screen (AID 1102); conditions: FGF10 binding, fluorescence 635 nm, higher = more signal
Chain of Fibroblast growth factor 10 (Homo sapiens) (O15520 whole entry, looked up): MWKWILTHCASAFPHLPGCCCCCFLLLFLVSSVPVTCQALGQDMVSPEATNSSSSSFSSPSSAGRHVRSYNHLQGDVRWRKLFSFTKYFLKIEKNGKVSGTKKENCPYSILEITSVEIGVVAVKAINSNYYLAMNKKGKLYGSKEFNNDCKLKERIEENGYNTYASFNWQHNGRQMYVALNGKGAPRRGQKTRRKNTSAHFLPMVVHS

[6] = test system: glycogen synthase kinase-3 (GSK3A per assay name; protocol says GSK3B); test: compounds binding glycogen synthase kinase-3 – biochemical, small-molecule microarray, 635 nm fluorescence, GSK3A, primary screen (AID 1103); conditions: fluorescence 635 nm, higher = more signal; also: the record names both GSK3A and GSK3B
[7] = target: Epidermal growth factor receptor (Homo sapiens) (UniProt P00533); test: compounds binding epidermal growth factor receptor – biochemical, small-molecule microarray, 635 nm fluorescence, primary screen (AID 1104); conditions: EGFR binding, higher = more signal;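 also: score merges 667 nm emission intensity with spot signal to noise over triplicate slides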
Chain of Epidermal growth factor receptor (Homo sapiens) (P00533 whole entry, looked up): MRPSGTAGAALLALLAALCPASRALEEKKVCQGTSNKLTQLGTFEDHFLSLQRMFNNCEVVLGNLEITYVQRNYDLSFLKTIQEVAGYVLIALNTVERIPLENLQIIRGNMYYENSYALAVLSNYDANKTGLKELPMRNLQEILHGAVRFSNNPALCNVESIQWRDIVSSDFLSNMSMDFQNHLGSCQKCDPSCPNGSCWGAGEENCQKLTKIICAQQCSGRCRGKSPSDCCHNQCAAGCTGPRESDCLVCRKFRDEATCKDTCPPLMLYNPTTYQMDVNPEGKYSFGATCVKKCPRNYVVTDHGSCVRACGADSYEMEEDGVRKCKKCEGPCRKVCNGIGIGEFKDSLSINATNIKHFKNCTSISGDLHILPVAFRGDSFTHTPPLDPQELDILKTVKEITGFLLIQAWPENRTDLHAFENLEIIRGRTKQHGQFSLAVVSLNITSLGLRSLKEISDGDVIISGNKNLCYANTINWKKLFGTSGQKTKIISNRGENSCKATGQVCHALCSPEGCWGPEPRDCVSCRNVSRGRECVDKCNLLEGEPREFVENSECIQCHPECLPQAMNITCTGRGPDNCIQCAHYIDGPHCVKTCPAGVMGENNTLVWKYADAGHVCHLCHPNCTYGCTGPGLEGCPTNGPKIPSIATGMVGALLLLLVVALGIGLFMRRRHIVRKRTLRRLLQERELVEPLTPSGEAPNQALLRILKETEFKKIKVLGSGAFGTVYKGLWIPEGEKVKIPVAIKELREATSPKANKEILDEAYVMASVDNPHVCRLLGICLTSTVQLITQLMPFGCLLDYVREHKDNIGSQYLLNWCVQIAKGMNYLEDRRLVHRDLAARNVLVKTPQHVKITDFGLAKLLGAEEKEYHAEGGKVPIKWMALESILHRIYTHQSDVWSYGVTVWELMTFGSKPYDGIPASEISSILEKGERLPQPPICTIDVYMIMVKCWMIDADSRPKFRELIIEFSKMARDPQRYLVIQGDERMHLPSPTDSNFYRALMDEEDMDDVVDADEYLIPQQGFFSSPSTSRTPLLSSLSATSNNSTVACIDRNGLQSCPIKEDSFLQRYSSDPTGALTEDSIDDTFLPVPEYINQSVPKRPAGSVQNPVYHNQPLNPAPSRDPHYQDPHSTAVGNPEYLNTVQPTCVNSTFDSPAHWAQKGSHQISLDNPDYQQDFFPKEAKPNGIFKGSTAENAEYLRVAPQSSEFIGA

[8] = target: Follistatin-related protein 3 (Homo sapiens) (UniProt O95633); test: compounds binding follistatin-related protein 3 – biochemical, small-molecule microarray, 635 nm fluorescence, primary screen (AID 1105); conditions: FSTL3 binding, higher = more signal;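 also: score merges emission near 667 nm and signal to noise per printed spot across three slides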
Chain of Follistatin-related protein 3 (Homo sapiens) (O95633 whole entry, looked up): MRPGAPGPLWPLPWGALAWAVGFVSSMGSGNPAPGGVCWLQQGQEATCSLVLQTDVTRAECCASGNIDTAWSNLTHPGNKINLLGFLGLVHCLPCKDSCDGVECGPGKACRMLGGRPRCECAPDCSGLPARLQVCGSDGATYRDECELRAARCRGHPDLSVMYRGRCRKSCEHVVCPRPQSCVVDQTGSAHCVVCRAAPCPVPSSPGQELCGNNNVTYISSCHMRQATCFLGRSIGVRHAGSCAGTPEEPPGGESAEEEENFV

[9] = target: Dickkopf-related protein 1 (Homo sapiens) (UniProt O94907); test: small molecules binding DKK1 protein – biochemical, small-molecule microarray, 635 nm fluorescence scan, primary screen (AID 1106); conditions: higher = more signal;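 also: score merges emission near 667 nm with signal to noise over three replicate slides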
Chain of Dickkopf-related protein 1 (Homo sapiens) (O94907 whole entry, looked up): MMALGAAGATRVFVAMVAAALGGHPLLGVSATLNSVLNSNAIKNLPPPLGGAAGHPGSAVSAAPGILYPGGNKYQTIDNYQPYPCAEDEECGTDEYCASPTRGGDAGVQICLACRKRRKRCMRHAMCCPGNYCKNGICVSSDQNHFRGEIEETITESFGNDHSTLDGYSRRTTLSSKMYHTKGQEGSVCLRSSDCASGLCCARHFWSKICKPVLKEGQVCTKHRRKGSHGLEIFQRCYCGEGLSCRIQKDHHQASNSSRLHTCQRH

[10] = test system: Inhibin beta A chain (activin A); test: small molecules binding activin A – biochemical, small-molecule microarray, 635 nm fluorescence scan, primary screen (AID 1107); conditions: INHBA, higher = more signal;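 also: mouse activin A protein probed at 4.33 µg/mL on printed slides; score merges bound-protein fluorescence near 667 nm with spot signal-to-noise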
[11] = test system: Human papillomavirus type 1a protein E7 (residues 44-93); test: small molecules binding HPV E7 44-93 – biochemical, small-molecule microarray, residues 44-93, 635 nm fluorescence, primary screen (AID 1108); conditions: fluorescence 635 nm, higher = more signal;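 also: E7 fragment applied at 1 µg/mL in TBST for 1 h at 4 C; score combines spot fluorescence with its signal to noise ratio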
[12] = hepatitis C replication reporter changes, two-sided – Huh7 cells, luciferase reporter, HCV replication inhibitor project, primary screen (AID 1109); conditions: Huh7 HCV replicon luciferase reporter, 48 h; higher = more signal;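 also: huh7 hepatoma cells harbouring a luciferase neomycin HCV replicon reporter; luciferase luminescence as measure of HCV replicon replication; test concentration not given here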
[13] = target: Left-right determination factor 2 (Homo sapiens) (UniProt O00292); test: small molecules binding LEFTY2 protein – biochemical, small-molecule microarray, 635 nm fluorescence scan, primary screen (AID 1110); conditions: higher = more signal
Chain of Left-right determination factor 2 (Homo sapiens) (O00292 whole entry, looked up): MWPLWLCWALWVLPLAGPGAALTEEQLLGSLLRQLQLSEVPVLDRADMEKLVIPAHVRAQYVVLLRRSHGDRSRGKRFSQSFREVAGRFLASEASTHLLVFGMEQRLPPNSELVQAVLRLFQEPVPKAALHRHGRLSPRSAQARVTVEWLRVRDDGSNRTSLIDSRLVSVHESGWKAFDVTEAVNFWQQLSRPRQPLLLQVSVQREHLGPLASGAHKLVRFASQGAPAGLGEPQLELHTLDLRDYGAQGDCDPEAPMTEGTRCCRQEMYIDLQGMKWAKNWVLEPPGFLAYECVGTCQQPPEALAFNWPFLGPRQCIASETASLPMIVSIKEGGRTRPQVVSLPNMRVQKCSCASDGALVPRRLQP

[14] = target: Calmodulin-1 (Homo sapiens) (UniProt P0DP23); test: small molecules binding calmodulin-1 with EGTA – biochemical, small-molecule microarray, Cy5-labelled CALM1, profiling panel (AID 1111); conditions: Cy5-CALM1 binding fluorescence, higher = more signal;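 also: labelled calmodulin applied in Tris saline Tween buffer holding calcium plus EGTA and DTT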
[15] = target: Calmodulin-1 (Homo sapiens) (UniProt P0DP23); test: small molecules binding Ca-loaded calmodulin-1 – biochemical, small-molecule microarray, Cy5-labelled CALM1, plus calcium, artefact control for SMM control-protein annotation, profiling panel (AID 1112); conditions: Cy5-CALM1 binding fluorescence, higher = more signal;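 also: score merges spot fluorescence with signal to noise from triplicate slides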
[16] = probe aWnt5a binding to arrayed compounds – biochemical, biotinylated probe, 635/667 nm fluorescence, primary screen (AID 1113); conditions: small-molecule microarray, higher = more signal;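 also: score merges 667 nm fluorescence intensity with signal-to-noise per printed feature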
[17] = probe aShh binding to arrayed compounds – biochemical, biotinylated probe, 635/667 nm fluorescence, primary screen (AID 1114); conditions: small-molecule microarray, higher = more signal;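 also: probe is biotin-labelled aShh protein from a stem cell growth factor screen; measures binding of labelled protein to compounds printed on the slide; score merges feature fluorescence at 667 nm with signal-to-noise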
[18] = probe aNog binding to arrayed compounds – biochemical, biotinylated probe, 635/667 nm fluorescence, primary screen (AID 1115); conditions: small-molecule microarray, higher = more signal;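 also: probe is biotinylated aNog protein used at 0.15 µg/mL for 1 h at 4 C; z-score combines 667 nm fluorescence of each spot with its signal to noise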
[19] = target: Torsin-1A-interacting protein 1 (Homo sapiens) (UniProt Q5JTV8); test: compound microarray binding of lysate hLAP1 – cell lysate, small-molecule microarray, COS7 lysate, 635/667 nm fluorescence, primary screen (AID 1116); conditions: 635 nm fluorescence, higher = more signal
Chain of Torsin-1A-interacting protein 1 (Homo sapiens) (Q5JTV8 whole entry, looked up): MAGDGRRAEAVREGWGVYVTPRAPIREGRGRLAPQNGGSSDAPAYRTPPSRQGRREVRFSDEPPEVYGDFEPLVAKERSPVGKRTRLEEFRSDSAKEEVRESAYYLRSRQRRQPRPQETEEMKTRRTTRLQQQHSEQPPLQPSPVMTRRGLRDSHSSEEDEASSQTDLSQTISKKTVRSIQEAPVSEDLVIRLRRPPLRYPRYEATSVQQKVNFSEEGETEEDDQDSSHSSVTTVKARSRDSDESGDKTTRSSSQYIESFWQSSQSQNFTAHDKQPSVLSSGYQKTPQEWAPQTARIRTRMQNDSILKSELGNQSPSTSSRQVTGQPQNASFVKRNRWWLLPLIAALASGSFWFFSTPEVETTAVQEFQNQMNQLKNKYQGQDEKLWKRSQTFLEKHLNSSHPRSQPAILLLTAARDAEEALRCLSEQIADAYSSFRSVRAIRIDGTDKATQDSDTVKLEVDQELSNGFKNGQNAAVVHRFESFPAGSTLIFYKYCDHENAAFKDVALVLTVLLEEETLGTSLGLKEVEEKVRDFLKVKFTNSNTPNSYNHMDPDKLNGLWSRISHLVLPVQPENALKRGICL

[20] = target: Alpha-bungarotoxin (Bungarus multicinctus) (UniProt P60615); test: compounds binding labelled alpha-BTX control protein – biochemical, small-molecule microarray, Alexa647 label, 635/667 nm fluorescence, artefact control for SMM control protein annotation, profiling panel (AID 1117); conditions: alpha-BTX-A647 binding fluorescence, higher = more signal
Chain of Alpha-bungarotoxin (Bungarus multicinctus) (P60615 whole entry, looked up): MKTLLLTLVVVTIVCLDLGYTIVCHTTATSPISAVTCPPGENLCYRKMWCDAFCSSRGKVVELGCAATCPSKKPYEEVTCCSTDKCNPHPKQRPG

Compound NCCCCCNC(=O)[C@H]1C[C@H]2C(=O)N[C@@H](Cc3ccccc3)C(=O)N2[C@H]1c1ccc(O)cc1 has a composite z-score [1] of 1.16, a composite z-score [2] of 1.42 and a composite z-score [3] of 0.937. For the same compound, the z-score [4] was 0.195 (inactive), the composite z-score [5] was -0.0576 and the composite z-score [6] was 0.431. It also gave a composite z-score [7] of -0.381, a composite z-score [8] of 0.275 and a composite z-score [9] of 0.224. The composite z-score [10] was 1.39, the composite z-score [11] was 1.05 and the z-score [12] was 0.0505. For the same compound, the composite z-score [13] was 0.202, the composite z-score [14] was 2.24 and the composite z-score [15] was 1.14. It also gave a composite z-score [16] of 0.183, a composite z-score [17] of 0.596 and a composite z-score [18] of 0.859. For the same compound, the composite z-score [19] was 0.456 and the composite z-score [20] was 0.949.
In the case of CC(C)[Si]1(C(C)C)OCc2cc(-c3ccc(-c4ccc(Cl)c(Cl)c4)o3)nc(CCc3ccccc3)c21, the composite z-score [1] is reported as 0.508, the composite z-score [2] is reported as -0.0914 and the composite z-score [3] is reported as -0.17. The z-score [4] was -2.1 (inactive), the composite z-score [5] was 0.187 and the composite z-score [6] was -0.181. It also gave a composite z-score [7] of -0.833, a composite z-score [8] of 0.169 and a composite z-score [9] of 0.32. For the same compound, the composite z-score [10] was 0.536, the composite z-score [11] was -0.655 and the z-score [12] was -0.826. It also gave a composite z-score [13] of 0.198, a composite z-score [14] of -0.307 and a composite z-score [15] of 0.688. The composite z-score [16] was -0.054, the composite z-score [17] was -0.601 and the composite z-score [18] was 0.428. The composite z-score [19] was -0.395 and the composite z-score [20] was -0.327.
Compound C=CCC(OC(C)=O)[C@@H]1[C@@H](N(Cc2ccc(-c3cccc(C(F)(F)F)c3)o2)C(=O)c2ccc(C)cc2)c2cc(OCCCO)ccc2N1C(=O)Cc1ccc(OC)cc1 (stereo not given in full) has a composite z-score [1] of 1.1, a composite z-score [2] of -0.145 and a composite z-score [3] of -0.0583. For the same compound, the z-score [4] was -0.0858 (inactive), the composite z-score [5] was -0.0938 and the composite z-score [6] was -0.808. It also gave a composite z-score [7] of -0.0424, a composite z-score [8] of 0.345 and a composite z-score [9] of 0.0682. It also gave a composite z-score [10] of 0.975, a composite z-score [11] of -0.918 and a z-score [12] of -0.466. It also gave a composite z-score [13] of -0.115, a composite z-score [14] of -0.697 and a composite z-score [15] of -1.06. It also gave a composite z-score [16] of 0.0327, a composite z-score [17] of -0.439 and a composite z-score [18] of -0.565. It also gave a composite z-score [19] of 0.163 and a composite z-score [20] of -0.056.
Work on COC(=O)[C@@]1(Cc2ccccc2CN=[N+]=[N-])N=C(c2ccc(OCCCO)cc2)O[C@H]1c1ccccc1 yielded a composite z-score [1] of 1.13, a composite z-score [2] of 0.789 and a composite z-score [3] of 0.966. For the same compound, the z-score [4] was 0.31 (inactive), the composite z-score [5] was -0.438 and the composite z-score [6] was -0.0487. It also gave a composite z-score [7] of -0.0819, a composite z-score [8] of -0.153 and a composite z-score [9] of -0.459. For the same compound, the composite z-score [10] was 1.13, the composite z-score [11] was 0.155 and the z-score [12] was -3.09. For the same compound, the composite z-score [13] was -0.59, the composite z-score [14] was -0.426 and the composite z-score [15] was 0.161. It also gave a composite z-score [16] of 0.0101, a composite z-score [17] of -0.0375 and a composite z-score [18] of 1.48. The composite z-score [19] was 1.42 and the composite z-score [20] was 0.779.
Work on O=C1N(CCS(=O)(=O)c2ccccc2)Cc2ccccc2[C@@H]2OC(c3ccc(OCCCO)cc3)=N[C@]12CCS(=O)(=O)c1ccccc1 yielded a composite z-score [1] of 1.14, a composite z-score [2] of 0.846 and a composite z-score [3] of 0.788. The z-score [4] was -0.42 (inactive), the composite z-score [5] was 1.46 and the composite z-score [6] was 1.32. For the same compound, the composite z-score [7] was 0.89, the composite z-score [8] was 1.48 and the composite z-score [9] was 1.46. For the same compound, the composite z-score [10] was 1.22, the composite z-score [11] was 1.48 and the z-score [12] was -0.0756. For the same compound, the composite z-score [13] was 1.14, the composite z-score [14] was 1.23 and the composite z-score [15] was -0.104. The composite z-score [16] was 0.104, the composite z-score [17] was 0.0898 and the composite z-score [18] was 0.445. It also gave a composite z-score [19] of 1.72 and a composite z-score [20] of 0.821.
CC1(C)C(=O)C(c2ccccc2)=C2CN3C(=O)N(CCc4ccccc4)C(=O)C3(Cc3ccc(F)cc3)C=C21 (stereo not given) gave a composite z-score [1] of 0.251, a composite z-score [2] of 1.19 and a composite z-score [3] of 1.24. For the same compound, the z-score [4] was -0.274 (inactive), the composite z-score [5] was -0.236 and the composite z-score [6] was -0.556. The composite z-score [7] was -0.554, the composite z-score [8] was -0.0423 and the composite z-score [9] was -1.11. It also gave a composite z-score [10] of 0.958, a composite z-score [11] of 0.754 and a z-score [12] of -1.47. It also gave a composite z-score [13] of -1.24, a composite z-score [14] of 1.11 and a composite z-score [15] of 0.725. The composite z-score [16] was 0.317, the composite z-score [17] was 0.717 and the composite z-score [18] was 1.8. It also gave a composite z-score [19] of 0.551 and a composite z-score [20] of 0.273.
